Records with an inconclusive call do not appear. Active and inactive are the calls of the source. Calls follow the shape of the dose curve; as a rule, active = well fitted cell-killing curve with a large enough effect; inconclusive = small, poorly fitted or top-dose-only effect, or effect the other way; inactive = no such curve, though single readings can be large or run the other way.
Potency is read from the fitted curve at half-maximal effect.

The assay can be described thus: Quantitative High-Throughput drug screen in 47 multiple myeloma cell lines against the NCATS MIPE library collection: Karpas417_ECACC cell viability assay (AID 1918961).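 As to viability (% of DMSO): 100% = DMSO only wells and 0% = media only wells without cells.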 The following applies: Karpas417 myeloma viability, CellTiter-Glo ATP luminescence, 48 h; viability (% of DMSO): at 45.8 µM (top of the series) unless noted. The method, boiled down:
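Steps: seed 500 cells per well; pin-transfer MIPE 4.0 library; incubate 48 h at 37C, 5% CO2, humidified; add CellTiter-Glo, 5 min room temperature; read luminescence.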
For `COc1ccc2c3n(c(=NC(=O)c4cccnc4)nc2c1OC)CCN3`, the Potency result is “inactive”.

Turning to `Cc1ccc(NC(=O)c2cccc(C(C)(C)C#N)c2)cc1Nc1ccc2ncn(C)c(=O)c2c1`, the Potency is 0.187 µM (active).

For the compound `Cc1cc([C@@H](C)Nc2ccccc2C(=O)O)c2nc(N3CCOCC3)cc(=O)n2c1`, the viability (% of DMSO) was 5.47% [at 92.2 µM] (active).

With `CC[C@@H](C)[C@H](NC(=O)[C@H](CC1CCCCC1)NC(=O)c1ccno1)C(=O)N1CCC2(CCc3ccccc32)CC1`, the viability (% of DMSO) is 124% (active).

Regarding `Cc1c(CCOc2ccc(C(=O)O)cc2)c2cc(Cl)ccc2n1C(c1ccccc1)c1ccccc1`, the Potency result is “inactive”.

With `CS(=O)(=O)c1cccc(CNc2nc(Nc3ccc4c(c3)CCC(=O)N4)ncc2C(F)(F)F)c1`, the Potency was 2.64 µM (active).

Turning to `CC(C)(N)C(=O)N[C@H](COCc1ccccc1)C(=O)N1CCC2(CC1)CN(S(C)(=O)=O)c1ccccc12`, the Potency result is “inactive”.

Turning to `N[C@@H]1CONC1=O`, the Potency result is “inactive”.

Take `O=C(Nc1nc2ccccc2n1CCN1CCOCC1)c1cccc([N+](=O)[O-])c1`: the Potency is 4.69 µM (active).

Values taken from PubChem BioAssay (NCATS).
